Compound activity: PubChem BioAssay, National Center for Advancing Translational Sciences (NCATS)
Only some compounds are listed: those with a hit (about 21% of all), similar ones and a draw of the others.
Shiga inhibitor – inhibitors of Shiga toxin in Vero cells | AID 2315 | Vero cells, Shiga toxin protein synthesis inhibition reporter | actives 9.2% (n = 290,000) | inhibition, % at 38.7 µM; in the data active = inhibition mostly above about 28%, no sharp cut-off; inactive = mostly below about 43%; also: 0% is about no effect
Pf growth 48h – inhibits P. falciparum growth in the first generation, 48 h; P. falciparum luciferase growth in erythrocytes, 48 h; Potency, µM (titrated, usually from 28.7 µM), for the others: top-dose activity change, negative = inhibition, actives largely listed as inhibitors; actives 5.9% (n = 310,000); AID 504832; also: potency is read from the fitted curve at half-maximal effect; % is scaled to controls: 0 for no effect and ±100 for the full control effect
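In quantitative HTS format, infected erythrocytes bearing luciferase-reporter parasites were treated for a single generation at 37 C. Luminescence after adding detection reagent served as the growth measure.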
CHX counter – counter-screen for Shiga toxin inhibitors: cycloheximide protein synthesis inhibition. cell reporter, cycloheximide protein synthesis inhibition counterscreen. max response, %. actives 12% (n = 300,000). AID 2314; in the data active = max response mostly above about 13%, no sharp cut-off; inactive = mostly below about 14%; also: read at 38.3 µM for the half of the compounds with a filed dose; 0% is about no effect
Pf growth 96h – P. falciparum growth inhibition at 96 hours; P. falciparum luciferase reporter growth, 96 h; Potency, µM (series often up to 28.7 µM), for inactives: at the top dose activity change, negative = inhibition, actives largely listed as inhibitors; actives 6.9% (n = 320,000); AID 504834; also: potency is read from the fitted curve at half-maximal effect; % is scaled to controls: 0 for no effect and ±100 for the full control effect
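Delayed-death screen, second-generation endpoint: infected erythrocytes, 2% hematocrit, 0.05% parasitemia final; 96 hours at 37 C, 5% CO2; luciferase detection reagent; luminescence decrease equals reduced growth.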
HCMV inh – inhibitors of human cytomegalovirus; AID 1259415; actives 4.5% (n = 410,000); activity change, negative = inhibition, % at 57.5 µM; HFF cells, HCMV-luciferase reporter, 72 h; hits give low values; in the data active = activity change below about -60%; inconclusive = no clear call, values can overlap the other calls; inactive = above about -39%; also: % is scaled to controls: 0 for no effect and ±100 for the full control effect
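Two compound doses tested in HFFs infected with HCMV-luciferase, MOI 1 PFU/cell, 72 h at 37C. Lysate luminescence read with OneGlo; data normalized against buffer-only and 10uM Salinomycin inhibitor controls.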
HCV inh – blocks hepatitis C virus | Huh7.5.1 HCVcc-Cre infection, luciferase reporter, 44 h | Potency, µM (top dose mostly 41.8 µM), for the others: at the top dose activity change, negative = inhibition, usual class: inhibitors | actives 3.4% (n = 340,000) | AID 651820; also: potency is read from the fitted curve at half-maximal effect; % is scaled to controls: 0 for no effect and ±100 for the full control effect
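Whole-lifecycle infectious HCVcc-Cre system; cells 1,000/well, compound then virus (~0.5 moi) added 4 h after plating, 44 h culture. Luciferase read 15 sec following 15 min substrate incubation, room temp.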
Active calls of the source: *; ? = inconclusive; / = not tested or not shown; + = active, no number; [ ] = remark or other dose. Unless noted, calls follow the shape of the dose curve; as a rule, active = well fitted inhibition curve with a large enough effect; inconclusive = small, poorly fitted or top-dose-only effect, or another doubt; inactive = no such curve, though single readings can be large or run the other way.

SMILES	Shiga inhibitor	Pf growth 48h	CHX counter	Pf growth 96h	HCMV inh	HCV inh
COc1ccc(CN(CC(O)COCc2ccccc2)S(=O)(=O)c2ccccc2Br)cc1OC (stereo unspecified)	/	/	/	/	-22	11µM*
C/C(=N\Nc1cc(C(F)(F)F)ccc1Cl)c1ccncc1	2	?	-3	?	-16	13µM*
COCc1nnc(NS(=O)(=O)c2ccc(C)cc2)s1	-3	19%	-3	33%	13	-5%
CN1CCN(Cc2nc3ccccc3c(=O)n2CC#N)CC1	-15	-4%	-1	4%	19	6%
NNC(=O)c1nn(-c2ccc(Cl)cc2)cc1O	7	9.3µM*	-3	?	5	5%
Cc1cc(NC(=O)c2coc(=O)c(Br)c2)ccc1C(C)C	108*	?	95*	?	51	8%
COc1ccc2nc(NC(=O)C3CCN(S(=O)(=O)c4cccc5nsnc45)CC3)sc2c1	-3	?	-2	10µM*	-75*	?
C[C@H](CO)N1C[C@H](C)[C@H](CN(C)C(=O)Nc2ccc3c(c2)OCO3)OCc2cnnn2CCCC1=O	/	/	/	/	4	/
O=C1c2ccccc2/C(=C\C#Cc2ccccn2)N1c1ccccc1	/	/	/	/	-33	?
CSc1cccc(NC(=O)CC(c2ccc(F)cc2)N2Cc3ccccc3C2=O)c1 (stereo unspecified)	/	/	/	/	-12	/
O=C(Nc1ccccc1)N1CCN(C(=O)c2nsc3ccccc23)CC1	/	/	/	/	+	/
NS(=O)(=O)c1cccc(NC(=O)c2cccnc2Oc2ccccc2)c1	-11	27%	2	?	25	14%
CCOC(=O)c1[nH]c(CSc2nnc(-c3ccncc3)n2CCOC)c(C(=O)OCC)c1C	-3	0%	2	?	-11	6%
CCN(C(=O)COC(=O)c1ccc2c(c1)OCO2)c1c(N)n(Cc2ccccc2)c(=O)[nH]c1=O	/	9%	/	10%	14	10%
COc1ccc(Nc2c[nH]c(=O)[nH]c2=O)cc1	/	/	/	/	-3	22%
COc1ccc(NC(=O)Nc2cccs2)cc1OC	37	/	13	35%	-19	-18%
COc1ccc(C2=NN(c3ccc(C(=O)O)cc3)C(c3ccc(OC)c(OC)c3)C2)cc1 (stereo unspecified)	53*	70%	39*	52%	-33	4%
CC(C(c1ccc2c(c1)OCO2)c1c(N)n(C)c(=O)n(C)c1=O)[N+](=O)[O-] (stereo unspecified)	/	/	/	/	-63*	-3%
O=C(CCn1c(=O)c2cccn2c2cccnc21)N1CCN(c2ccccc2F)CC1	/	/	/	/	17	/
Cn1c(-c2cccc(Br)c2)n[nH]c1=O	17	22%	-4	28%	-72*	-1%
COc1ccc(Cl)cc1N/C(N)=N/c1nc(C)cc(C)n1	-4	?	-4	?	12	-25%
CCc1cccc(NC(=O)C2CCC(CNS(=O)(=O)c3ccc(Br)s3)CC2)c1 (stereo unspecified)	/	/	/	/	9	/
Cn1c(SCC(=O)Nc2ccc(C(N)=O)cc2)nc2c(c1=O)SCC2	-3	5%	-3	-2%	12	17%
CCN(CC)C(=O)C1=C(C)N(CCCOC)C(=O)C(CC(=O)NC2CC2)C1 (stereo unspecified)	/	/	/	/	15	/
CC(=O)Nc1ccc(Nc2nc(-c3sc(C)nc3C)cs2)cc1	53	5%	11*	?	-29	?
SMILES	Shiga inhibitor	Pf growth 48h	CHX counter	Pf growth 96h	HCMV inh	HCV inh
OC(COc1ccccc1)CN1CCCC1 (stereo unspecified)	-6	-14%	-8	-1%	2	14%
O=C(CSc1nnc(CNC(=O)c2ccco2)o1)Nc1ccc(F)cc1	-2	8%	-4	10µM*	-13	12%
COc1ccc(-c2ncncc2-c2ccc(OC)c(OC)c2)c(O)c1	6	-11%	18	-17%	1	?
CCN(CC)c1ccc(NC(=O)CN2C(=O)c3cccnc3Oc3ccccc32)c(C)c1	/	/	/	/	0	/
Cc1cc(OCC(=O)Nc2ccncc2)ccc1[N+](=O)[O-]	-11	?	-2	45%	?	?
CCOc1cccc(-c2c(C(=O)N/N=C/c3ccc(C)s3)nnn2-c2nonc2N)c1	10	?	-3	15µM*	9	3%
CCOC(=O)/C(=N/Nc1ccc(Br)cc1)N1CC(C)OC(C)C1 (stereo unspecified)	/	/	/	/	-29	?
Cc1ccc(CN(C)C(=O)CN2C(=O)NC3(CCCc4ccccc43)C2=O)c(C)c1 (stereo unspecified)	/	?	/	-33%	45	10µM*
COc1ccccc1-n1c(=O)n(C)c2c(C(N)=O)nc(-c3cc(OC)c(OC)c(OC)c3)nc21	/	/	/	/	44	/
COc1cc(C)nc(Oc2ccc(=O)[nH]n2)n1	42	0%	22*	80%	56	18%
COC(=O)c1c(C)oc2ccc(N(C(=O)c3ccncc3)S(=O)(=O)c3cc(C)c(C)cc3C)cc12	/	/	/	/	-60*	/
COc1ccc(C(=O)n2c(N)nc3ccccc32)cc1OC	/	28%	25*	-3%	32	-4%
CCC(=O)c1ccc(N2CCN(S(=O)(=O)c3ccccc3)CC2)c(F)c1	-16	-5%	44*	9.3µM*	-3	-12%
CCN(CC)c1ccc(/C=C(/C#N)c2nc3ccc(C)cc3[nH]2)c(OC(C)C)c1	22	?	15*	10µM*	?	2.8µM*
O=C(CSc1ccccc1)N/N=C/c1ccccc1O	46	?	25*	7%	?	?
COC(=O)c1[nH]c2ccc(C)cc2c1NC(=O)CN1CCc2cc(OC)c(OC)cc2C1	-16	?	-3	?	-11	10µM*
CCOC(=O)Cn1c(=O)oc2cc(S(=O)(=O)Nc3cccc(C)c3)ccc21	-8	/	-3	1%	17	6%
CCOc1ccc(CCN2C(=S)N([C@@H](Cc3ccc(O)cc3)CN3CCC[C@@H]3CN3C(=S)NC[C@@H]3Cc3ccccc3)C[C@@H]2Cc2ccc(O)cc2)cc1	/	/	/	/	-39	/
Cc1ccc(NS(=O)(=O)c2ccc(OCC(=O)Nc3cccc([N+](=O)[O-])c3)c(C)c2)cc1	-19	?	0	15µM*	-9	-28%
CCC1Sc2ccc(S(=O)(=O)N3CCN(c4ccccc4)CC3)cc2NC1=O (stereo unspecified)	-4	?	-8	10µM*	0	?
CCN1CCN(c2c(Cl)cccc2NC(=O)c2ccco2)CC1	-13	-13%	-3	-21%	-15	?
COc1cc(SC)ccc1C(=O)NCCc1c[nH]c2ccccc12	59	56%	27*	-15%	32	?
Fc1ccc(-n2ncc3c(N4CCN(Cc5ccccc5)CC4)ncnc32)cc1	/	/	/	/	43	/
CC(C)(C)NC(=O)C1c2ccccc2OCC(=O)N1Cc1ccco1 (stereo unspecified)	/	/	/	/	8	/
CCOCC(=O)Nc1nnc(C2CCCCC2)s1	46*	100%	36*	-1%	22	-17%
